# Measured values taken from publication PMC7155171, “Probing the Open Global Health Chemical Diversity Library for Multistage-Active Starting Points for Next-Generation Antimalarials” (ACS Infectious Diseases, 2020).
# Read-outs that look alike come from different tables or passages of the source. In all, about 68,000 compounds were measured (“% viability”: median about 1.1, lowest 2% from about 0.96 on). What follows is part of a selection rich in the lowest values, with near analogues and random picks from the rest. The numbers are fractions of the control, whatever unit the source prints.
# System: P. falciparum (NF54) stage V gametocytes
# Design: Mature stage V gametocyte viability, MitoTracker Red CMXRos high-content imaging
# Conditions: primary screen, n=2, fraction of DMSO control, 72 h, 2 µM, inhibitor
SMILES,% viability [%],% viability (Stg V Gam primary screen: Inhibition % (2uM) (n=2)) [%]
Cc1cc(=O)n2nc(C3CCN(C(=O)c4ccccn4)CC3)cc2[nH]1 [DDD01057174],1.036,
Cc1[nH]c2cc(C3CCN(Cc4cccc(F)c4F)C3)nn2c(=O)c1C (stereo not shown) [DDD01270135],0.8996,
Cc1ccc(CN2CCc3c([nH]c4cc(C5CC5)nn4c3=O)C2)s1 [DDD01058491],1.123,
Cc1[nH]n(C2CCCCC2)c2nc(C(C)(C)CN3CCOCC3)nc1-2 [DDD01254749],1.099,
COc1cc(OC)c(-c2nc3c(C4CC4)[nH]n(C)c-3n2)cc1OC [DDD01244474],0.9472,
COc1ccc(-c2c(C(C)C)nn3c(N)c(C#N)nnc23)cc1 [DDD01035184],0.9469,
Cc1[nH]n(C2CCS(=O)(=O)C2)c(=O)c1Cc1cccc(Cl)c1 (stereo not shown) [DDD01026994],1.159,
CCc1c(C)[nH]c2cc(C3CCN(Cc4ccc(F)cc4)C3)nn2c1=O (stereo not shown) [DDD01060568],1.103,
Cc1[nH]n(C2CCS(=O)(=O)C2)c(=O)c1Cc1ccccc1Cl (stereo not shown) [DDD01026964],1.154,
Cc1cccc(C2N3CCC4(CC3)c3[nH]c5ccccc5c3CCN24)n1 (stereo not shown) [DDD01058402],1.009,
CC(=O)N1CCCN(C(=O)CCOc2ccc(C(C)C)cc2)CC1 [DDD01298039],0.9627,
COCC(=O)N1Cc2[nH]c3c(C)c(-c4cccs4)nn3c(=O)c2C1 [DDD01056747],0.9901,
Cc1[nH]n(-c2ccccc2)c2nc(C(C)(C)CN3CCN(C)CC3)nc1-2 [DDD01252143],1.131,
Cc1ncsc1C(=O)N1CCCCC1c1cc2[nH]c(C)c(C)c(=O)n2n1 (stereo not shown) [DDD01059037],1.19,
CCc1c(C)[nH]c2cc(C3CCN(Cc4cccnc4)C3)nn2c1=O (stereo not shown) [DDD01060570],1.145,
CCc1c(C)nn2c(=O)cc(C3CCN(C(=O)c4ccccn4)C3)[nH]c12 (stereo not shown) [DDD01056906],1.115,
Cc1[nH]n(C2CCS(=O)(=O)C2)c(=O)c1Cc1ccc(Br)cc1 (stereo not shown) [DDD01026979],1.197,
CCc1c(C)nn2c(=O)cc(C3CCN(C(=O)C4CC4)C3)[nH]c12 (stereo not shown) [DDD01057056],1.097,
Cc1[nH]n(C2CCS(=O)(=O)C2)c(=O)c1CCc1ccccc1 (stereo not shown) [DDD01026977],1.342,
Cn1ccc(C(=O)N2CCCC(c3cc(=O)n(C)[nH]3)C2)n1 (stereo not shown) [DDD01060541],0.9912,

SMILES,% viability [%],% viability (Stg V Gam primary screen: Inhibition % (2uM) (n=2)) [%]
Cc1ccccc1CN(C)C(=O)CCC1=NC(=C2N=CN=N2)NO1 [DDD01062116],1.259,
CSc1cccc(NC(=O)Nc2c(O)c3ccccc3oc2=O)c1 [DDD01037688],1.182,
CCn1[nH]cc2nc(-c3ccc(OC)c(COC)c3)nc1-2 [DDD01253750],1.204,
CCc1cc(=O)n2nc(C3CCN(C(=O)c4ccccn4)CC3)cc2[nH]1 [DDD01057364],1.067,
Clc1cccc(-c2cccc(N3CCC(NC4CCOCC4)CC3)c2)c1 [DDD01252000],1.106,
CN(Cc1ccc(F)c(F)c1)C(=O)CCC1=NC(=C2N=CN=N2)NO1 [DDD01062114],1.185,
Cc1[nH]n(Cc2ccc(F)cc2)c2nnc(N)c1-2 [DDD01012470],1.161,
COc1ccc(F)cc1-c1nc2c(C3CC3)[nH]n(C)c-2n1 [DDD01250494],1.074,
Cc1cc(=O)n(-c2ccc3nnc(C)n3n2)[nH]1 [DDD01038570],1.151,
CCn1[nH]cc2nc(-c3cc(OC)c(OC)cc3OC)nc1-2 [DDD01254934],1.131,
CCc1cc(=O)n2nc(C3CCCN3C(=O)c3ccccn3)cc2[nH]1 (stereo not shown) [DDD01057178],1.278,
CCc1nc(CN(C)C2CCN(CCn3cc(C#N)cn3)C2)no1 (stereo not shown) [DDD01304196],1.045,
COc1ccc(-c2c(C)nn3c(N)c(C#N)nnc23)cc1 [DDD01035158],1.096,
CCCc1nn(C)c(N)c1-c1ccc2c(c1)OCO2 [DDD01074641],1.2104,
CCn1[nH]cc2nc(-c3cc4c(cc3OC)OCO4)nc1-2 [DDD01244413],1.126,
COCCC(=O)N1Cc2[nH]c3c(C)c(-c4cccs4)nn3c(=O)c2C1 [DDD01056578],1.121,
COCC(=O)Nc1[nH]nc2c1c(C)nn2Cc1cccc(OC)c1 [DDD01063147],1.204,
COc1cccc(CN(C)CC2=Nc3ccccc3S(=O)(=O)N2)c1 [DDD01073248],,1.218
Cc1[nH]n(C2CCCC2)c2nc(C(C)(C)CN3CCN(C)CC3)nc1-2 [DDD01248613],1.14,
COc1cc(F)ccc1-c1nc2c(C3CC3)[nH]n(C)c-2n1 [DDD01248843],1.111,

SMILES,% viability [%],% viability (Stg V Gam primary screen: Inhibition % (2uM) (n=2)) [%]
COc1cc2c(cc1-c1nc3c[nH]n(C(C)C)c-3n1)OCO2 [DDD01249461],1.226,
Cc1nc(O)cc(CCNC(=O)CC[C@@H]2CCCN3CCCC[C@H]23)n1 [DDD01256003],1.201,
COc1cccc(C2=NN=CC2=C2NC(CN3CCCC3)=NO2)c1 [DDD01247208],1.119,
COc1cccc(Cn2nc(C)c3c(NC(=O)C(C)OC)[nH]nc32)c1 (stereo not shown) [DDD01063202],1.059,
CCc1cc(=O)n2nc(C3CCN(C(=O)c4ccncc4)CC3)cc2[nH]1 [DDD01057177],1.239,
CCc1ccc(NC(=O)Nc2c(O)c3ccccc3oc2=O)cc1 [DDD01037337],1.219,
Cn1cc(C(=O)N2CCCC(c3cc(=O)n(C)[nH]3)C2)cn1 (stereo not shown) [DDD01060486],1.105,
COc1cccc(F)c1-c1nc2c(C3CC3)[nH]n(C)c-2n1 [DDD01246655],1.144,
Cc1nc(N2CCCC2)ncc1-c1cc(=O)n2ncnc2[nH]1 [DDD01038581],1.014,
COCCC(=O)N1CCC(c2cc(=O)n(C)[nH]2)C1 (stereo not shown) [DDD01060470],1.179,
Cn1nc(C2CC2)c(-c2ccc3c(c2)OCO3)c1N [DDD01074640],1.305,
Cc1[nH]n(-c2ccc(F)cc2)c2nnc(N)c1-2 [DDD01065623],1.104,
COc1cc2c(cc1-c1nc3c[nH]n(C)c-3n1)OCO2 [DDD01248770],1.141,
Cc1ncc(CN2CCc3[nH]c4cc(C(C)(C)C)nn4c(=O)c3C2)n1C [DDD01058400],1.122,
COc1cc2c(cc1-c1nc3c[nH]n(C(C)C4CC4)c-3n1)OCO2 (stereo not shown) [DDD01244142],1.215,
CCc1ccc(C(C)NC(=O)CCC2=NC(=C3N=CN=N3)NO2)cc1 (stereo not shown) [DDD01068289],1.032,
COCCCC(=O)N1CC(=O)Nc2cc(Br)ccc21 [DDD01075689],1.221,
CC(NC(=O)CCC1=NC(=C2N=CN=N2)NO1)c1ccc(F)cc1F (stereo not shown) [DDD01068293],1.218,
